PubChem BioAssay AID1159580 (chemical genetic matrix, 2015)
Values joined by “and” are separate entries in the source; they are usually repeats but may differ in a detail not shown here. Equal entries are not always repeated. The campaign covered roughly 5,500 compounds. About 2,000 (36%) were called active. Roughly 18% stayed inconclusive and do not appear here. Rule as the data show it: active = normalized growth mostly below about 0.91 (no sharp cut-off); inconclusive = no clear call, values can overlap the other calls; inactive = mostly above about 0.92. The list shows a part of the results.

Assay: chemical genetic growth profiling, strain panel (AID 1159580);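 also: tested at 20 µM; growth read once vehicle control cultures reached saturation at 30 °C; 1 = growth at the plate median or of vehicle wells; lower values mean less growth of the strain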
Details: S. cerevisiae deletion strains, growth OD

Measured: normalized growth

C/C=C/CC(C)C(O)C1C(=O)NC(CC)C(=O)N(C)CC(=O)N(C)C(CC(C)C)C(=O)NC(C(C)C)C(=O)N(C)C(CC(C)C)C(=O)NC(C)C(=O)NC(C)C(=O)N(C)C(CC(C)C)C(=O)N(C)C(CC(C)C)C(=O)N(C)C(C(C)C)C(=O)N1C (stereo not given)
inactive: locus YAL013W, strain DEP1, stronger effect = lower value 0.998 | locus YAL021C, strain ccr4, stronger effect = lower value 1.02 | locus YAL026C, strain drs2, stronger effect = lower value 1 | locus YAL030W, strain snc1, stronger effect = lower value 1.02 | locus YAL040C, strain CLN3, stronger effect = lower value 1.04 | locus YBL061C, strain skt5, stronger effect = lower value 1.01 | locus YBR009C, strain hhf1, stronger effect = lower value 1.01 | locus YBR021W, strain FUR4, stronger effect = lower value 1.02 | locus YBR023C, strain chs3, stronger effect = lower value 1.01 | locus YBR171W, strain sec66, stronger effect = lower value 1.01 | locus YBR229C, strain ROT2, stronger effect = lower value 0.972 | locus YBR231C, strain swc5, stronger effect = lower value 1.02 | locus YBR279W, strain paf1, stronger effect = lower value 1.02 | locus YCL011C, strain gbp2, stronger effect = lower value 1.01 | locus YCL016C, strain dcc1, stronger effect = lower value 0.996 | locus YCL029C, strain bik1, stronger effect = lower value 1.01 | locus YCL061C, strain MRC1 (second series), stronger effect = lower value 0.983 | locus YCL061C, strain MRC1, stronger effect = lower value 1.02 | locus YCL069W, strain vba3, stronger effect = lower value 1.02 | locus YCR088W, strain abp1, stronger effect = lower value 1.02 | locus YDL005C, strain med2, stronger effect = lower value 1.01 | locus YDL035C, strain GPR1, stronger effect = lower value 0.979 | locus YDL040C, strain nat1, stronger effect = lower value 1.01 | locus YDL074C, strain BRE1, stronger effect = lower value 0.937 | locus YDL101C, strain DUN1, stronger effect = lower value 0.988 | locus YDL134C, strain PPH21, stronger effect = lower value 0.983 | locus YDL192W, strain arf1, stronger effect = lower value 1 | locus YDR001C, strain nth1, stronger effect = lower value 1.01 | locus YDR069C, strain doa4, stronger effect = lower value 1.03 | locus YDR101C, strain arx1, stronger effect = lower value 1.02 | locus YDR150W, strain NUM1, stronger effect = lower value 0.996 | locus YDR159W, strain sac3, stronger effect = lower value 0.993 | locus YDR162C, strain NBP2, stronger effect = lower value 0.952 | locus YDR195W, strain ref2 1.01 | locus YDR297W, strain sur2, stronger effect = lower value 1.02 | locus YDR318W, strain mcm21, stronger effect = lower value 1.03 | locus YDR334W, strain swr1, stronger effect = lower value 1.02 | locus YDR335W, strain msn5, stronger effect = lower value 1.02 | locus YDR388W, stronger effect = lower value 1.03 | locus YDR392W, strain spt3, stronger effect = lower value 0.873 | locus YDR502C, strain sam2, stronger effect = lower value 1.01 | locus YEL003W, strain gim4, stronger effect = lower value 1.02 | locus YEL037C, strain rad23, stronger effect = lower value 1.06 | locus YEL061C, strain CIN8 (second series), stronger effect = lower value 1 | locus YEL061C, strain CIN8, stronger effect = lower value 0.996 | locus YER002W, strain NOP16, stronger effect = lower value 0.966 | locus YER015W, strain faa2, stronger effect = lower value 1.02 | locus YER016W, strain bim1, stronger effect = lower value 1.02 | locus YER110C, stronger effect = lower value 1.02 | locus YER111C, strain swi4, stronger effect = lower value 0.99 | locus YER155C, strain BEM2 (second series), stronger effect = lower value 0.952 | locus YER155C, strain BEM2, stronger effect = lower value 1.03 | locus YER167W, strain BCK2, stronger effect = lower value 1.03 | locus YFR010W, strain ubp6, stronger effect = lower value 1 | locus YGL078C, strain dbp3, stronger effect = lower value 1.02 | locus YGL086W, strain mad1, stronger effect = lower value 1.02 | locus YGL167C, strain pmr1, stronger effect = lower value 1.03 | locus YGL173C, strain kem1, stronger effect = lower value 1.02 | locus YGL227W, strain vid30, stronger effect = lower value 1.02 | locus YGL240W, strain doc1, stronger effect = lower value 0.978 | locus YGL248W, strain PDE1, stronger effect = lower value 0.985 | locus YGL253W, strain hxk2, stronger effect = lower value 1.02 | locus YGR078C, strain PAC10, stronger effect = lower value 0.964 and 1.01 | locus YGR135W, strain pre9, stronger effect = lower value 0.991 | locus YGR229C, strain SMI1, stronger effect = lower value 0.937 and 1.01 | locus YGR252W, strain gcn5, stronger effect = lower value 0.913 | locus YHR013C, strain ard1, stronger effect = lower value 1.03 | locus YHR027C, strain rpn1, stronger effect = lower value 1.03 | locus YHR030C, strain SLT2, stronger effect = lower value 1.02 and 0.977 | locus YHR079C, strain IRE1 (second series), stronger effect = lower value 1.03 | locus YHR079C, strain IRE1, stronger effect = lower value 0.991 | locus YHR094C, strain hxt1, stronger effect = lower value 1.02 | locus YHR129C, strain ARP1, stronger effect = lower value 1.01 | locus YHR142W, strain chs7, stronger effect = lower value 1.02 | locus YHR200W, strain rpn10, stronger effect = lower value 1.02 | locus YIL066C, strain RNR3, stronger effect = lower value 0.986 | locus YIL073C, strain SPO22, stronger effect = lower value 1.02 | locus YIL125W, strain kgd1, stronger effect = lower value 1 | locus YIR030C, strain dcg1, stronger effect = lower value 1.02 | locus YJL092W, strain hpr5, stronger effect = lower value 1.02 | locus YJL095W, strain BCK1 (second series), stronger effect = lower value 1.03 | locus YJL095W, strain BCK1, stronger effect = lower value 0.908 and 0.989 | locus YJL115W, strain asf1, stronger effect = lower value 1.02 | locus YJL129C, strain trk1, stronger effect = lower value 1.08 | locus YJL134W, strain LCB3, stronger effect = lower value 1 | locus YJL154C, strain vps35, stronger effect = lower value 1.01 | locus YJL164C, strain tpk1, stronger effect = lower value 1.04 | locus YJL166W, strain qcr8, stronger effect = lower value 1.02 | locus YJL168C, strain set2, stronger effect = lower value 1.03 | locus YJL187C, strain SWE1 (second series), stronger effect = lower value 0.968 | locus YJL187C, strain SWE1, stronger effect = lower value 1.02 | locus YJR043C, strain POL32, stronger effect = lower value 1 | locus YJR066W, strain TOR1, stronger effect = lower value 0.959
active: locus YDL185W, strain tfp1, stronger effect = lower value 0.358 | locus YDR137W, strain rgp1, stronger effect = lower value 0.637
